DAX1 inh-1 = DAX1 (NR0B1) inhibition, primary screen; HEK293T StAR-luciferase reporter, SF-1/DAX-1 repression relief; inhibition, % at 6.8 µM; 370,000 tested, 1.1% active;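 active = inhibition above the mean over all tested compounds plus 3 SD, cut at about 3.6% in these data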;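 also: higher inhibition means more luminescence from relief of DAX-1 repression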
hcDAF12 agonist = activators of H. contortus DAF-12 nuclear receptor. 370,000 tested, 1.4% active. HEK293 hcDAF-12 lit1-tk-luc reporter, luminescence; 0% DMSO, 100% Δ7-dafachronic acid. activation, % at 6.8 µM;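 active = activation above the mean of all tested compounds plus 3 SD, cut at about 5.5% in these data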
DAX1 inh-2 = inhibits human nuclear receptor DAX1 | P51843 | HEK293 Gal4-DAX1 luciferase reporter, luminescence | inhibition, % at 6.75 µM | 340,000 tested, 0.99% active;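 active = inhibition above the mean over all tested compounds plus 3 SD, cut at about 4.2% in these data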;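 also: inhibition shows as a rise in luminescence from relieved DAX1 repression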
Target sequence (P51843 207-470 limits assumed): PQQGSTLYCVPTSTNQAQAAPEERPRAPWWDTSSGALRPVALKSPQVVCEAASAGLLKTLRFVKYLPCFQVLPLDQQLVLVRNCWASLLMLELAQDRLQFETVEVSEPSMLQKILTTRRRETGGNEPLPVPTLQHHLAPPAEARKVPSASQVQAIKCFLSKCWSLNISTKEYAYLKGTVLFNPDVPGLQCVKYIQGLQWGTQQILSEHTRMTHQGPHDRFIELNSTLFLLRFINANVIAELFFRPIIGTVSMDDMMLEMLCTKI
ssDAF12 agonist = S. stercoralis DAF-12 activation, primary screen | 370,000 tested, 1% active | activation, % at 6.8 µM | HEK293 ssDAF-12/GRIP1 lit1-tk-luc reporter, luminescence; % of 3 µM dafachronic acid response | AID 652126;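 active = activation above the mean over all tested compounds plus 3 SD, cut at about 0.9% in these data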
hgDAF-12 ag = agonists of H. glycines DAF-12 nuclear receptor. HEK293 GAL4-hgDAF12 UAS-luciferase reporter, agonist luminescence; normalized to butyrate control. activation, % at 6.8 µM. 370,000 tested, 1.8% active;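 active = activation above a cutoff set at the mean of all screened compounds plus 3 SD, cut at about 10% in these data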
hgDAF12 conf = hgDAF-12 agonism, confirmation assay. activation, % at 6.8 µM. HEK293 GAL4-hgDAF12 luciferase reporter, agonist mode; percent of butyrate response. shares compounds with hgDAF-12 ag. 3,300 tested, 80% active;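 active = mean activation over triplicate wells above the hit cutoff derived from the earlier primary screen, cut at about 11% in these data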
LXRb DAF12 ctr = activates human LXR-beta, counter-screen for DAF-12 agonists. HEK293 Gal4-LXR luciferase reporter, 24 h. 3,300 tested, under 10 active. shares compounds with hgDAF-12 ag. activation, % at 6.8 µM;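 active = mean activation of the triplicate above a set limit carried over from the primary screen, none filed active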
A number is an active result; n = inactive; x = no result given. Only some compounds are listed: those with a hit (about 4.1% of all), similar ones and a draw of the others.

SMILES	DAX1 inh-1	hcDAF12 agonist	DAX1 inh-2	ssDAF12 agonist	hgDAF-12 ag	hgDAF12 conf	LXRb DAF12 ctr
O=C(/C=C/c1ccccc1Cl)Nc1cccnc1	n	n	n	n	19	21	n
O=C(NCCc1ccccc1)c1nc2ncccn2n1	n	n	n	n	n	x	x
COc1ncccc1-c1nnn(-c2ccc(C)cc2)n1	n	n	n	n	16.7	16.6	n
O=C(NN=C1CCCCCCC1)c1ccc(F)cc1	n	n	n	n	n	x	x
Fc1ccc(N=C2NN=C(c3cc(F)ccc3F)CS2)cc1	n	n	n	n	16	11	n
Cc1cc(NC(=O)c2ccc(-c3ccccc3[N+](=O)[O-])o2)no1	n	n	n	n	n	x	x
COC(=O)[C@H](CC(C)C)N(CCCc1cn(Cc2ccccc2)nn1)S(=O)(=O)c1ccccc1Br	n	n	x	n	n	x	x
O=C(Nc1ccc2c(c1)OCO2)c1cc(C2CCCN(C(=O)CCc3ccccc3)C2)on1 (stereo not drawn)	n	n	x	n	n	x	x
O=C(NCC1CCCO1)c1cc(-c2ccccc2)on1 (stereo not drawn)	n	6.5	4.3	n	42.0	48.4	n
N#C/C(=C\c1ccc(OCc2cccc(C(=O)O)c2)cc1)C(=O)NCc1ccco1	3.8	n	n	n	15	18	n
Cc1cc(C)cc(C(=O)Nc2nc3ccccc3[nH]2)c1	n	n	n	n	n	x	x
Cc1noc(C)c1COc1ccccc1C(=O)NCCc1ccc(Cl)cc1	n	n	n	n	n	x	x
CCc1ccc(C(=O)Nc2cc(C)ccc2F)s1	n	n	n	n	16	n	n
Cc1nn(-c2ccccc2)c(C)c1C=NNC(=O)CSc1nc2ccccc2n1C	n	n	x	n	n	x	x
O=C(O)Cn1cc(/C=c2/sc3nc4ccccc4n3c2=O)c2ccccc21	n	5.9	n	n	17	11	n
C=CCn1c(SCC(N)=O)nc2scc(-c3ccc(C)o3)c2c1=O	n	5.6	n	n	20	17	n
COc1ccc(-c2nnc(SCC(=O)Nc3ccc(Oc4ccccc4)cc3)n2Cc2ccco2)cc1	n	n	x	n	n	x	x
Fc1ccc2nc(-c3ccc(CN4CCC(c5nc6ccccc6[nH]5)CC4)cc3)c(-c3ccccc3)nc2c1	n	n	x	n	n	x	x
C(=N\NC1=Nc2cccc3cccc1c23)/c1cccnc1	n	n	n	n	16	11	n
O=C1CCCC2=C1C1(CCCCC1)N=C(Nc1nc3ccccc3o1)N2	n	n	n	n	n	x	x
COc1ccc(S[C@]2(C(=O)NCCCN(C)C)CC(=O)N[C@@H]2c2ccc(OC)cc2)cc1	n	n	x	n	n	x	x
CCc1ccc(NC(=O)c2ccccc2SC)cc1	n	n	n	n	16	n	n
Cc1ccc(SCC(=O)NCCc2ccc(F)cc2)cc1	n	n	n	n	n	x	x
CC(C)NC(=O)C1C(c2ccccc2)=Nc2ccccc2N1C(=O)c1cc(Cl)cc(Cl)c1 (stereo not drawn)	n	n	x	n	n	x	x
CC(=O)Nc1cccc2c1Cc1ccccc1-2	x	x	n	x	x	x	x
SMILES	DAX1 inh-1	hcDAF12 agonist	DAX1 inh-2	ssDAF12 agonist	hgDAF-12 ag	hgDAF12 conf	LXRb DAF12 ctr
O=C(NCCN1CCOCC1)c1ccccc1N1C(=O)[C@@H]2Cc3c([nH]c4ccccc34)C(c3ccc(F)cc3)N2C1=O (stereo partly drawn)	n	n	n	n	n	x	x
Cc1cc(=O)oc2cc(OCc3c(F)cccc3Cl)ccc12	n	n	x	n	n	x	x
CCc1ccc(NC(=O)Nc2cccc(OC)c2)cc1	n	n	n	n	18	15	n
Cc1nc2ccccn2c1C(=O)N/N=C/c1ccc2c(c1)OCO2	n	n	n	n	n	x	x
Clc1ccccc1Cn1ccc2ccc(-c3ccc4ccn(Cc5ccccc5Cl)c4c3)cc21	n	n	x	n	n	x	x
CCOC(=O)Cc1ccc2sc(-c3ccccc3)nc2c1	n	n	n	n	13	14	n
O=C(Nc1cccc(Cl)c1)Nc1nnc([C@@H]2C[C@H](O)[C@@H](CO)O2)s1	n	n	x	n	16	n	n
C[C@@H]1OC(C2CCCCC2)N(C)[C@H]2C[C@H]3c4cc(N5CCOCC5)ccc4CCN3C[C@@H]12 (stereo partly drawn)	n	n	x	n	n	x	x
CC(C)C[C@@H]1NC(=O)[C@H]2C[C@]3(c4ccccc4)c4ccccc4N[C@H]3N2C1=O	n	n	x	n	n	x	x
O=C(/C=C/c1ccccc1)NCCC1=CCCCC1	n	n	n	n	14	12	n
Cc1cccc(C)c1NC(=O)CCN1C(=O)C2C3CCC(C3)C2C1=O (stereo not drawn)	n	n	n	n	n	x	x
CCOC(=O)[C@@H]1CSCCS(=O)(=O)N1C(=O)[C@H](CCSC)NC(=O)OC(C)(C)C	n	n	x	n	n	x	x
Cc1ccc(Nc2cc(C)c3c(O)cccc3n2)cc1C	n	n	n	n	15	15	n
COc1cc(Cl)ccc1OCc1cc(C(=O)N2CCN(C)C(=O)[C@@H]2C)no1	n	5.8	n	n	14	13	n
CC1CCCCC1N(C(=O)c1cc(C2CC2)on1)C1CCCCCC1 (stereo not drawn)	n	n	x	n	n	x	x
CCCc1nc2ccc(C(=O)OC)cn2c1Cc1ccc(C)cc1	n	n	x	n	n	x	x
CC(Cl)C(=O)N1CCC(C(=O)NCC2COc3ccccc3O2)CC1 (stereo not drawn)	n	n	x	n	n	x	x
C(/C=C/c1ccccc1)=N/N1CCN(c2ccccc2)CC1	n	n	n	n	n	x	x
C/C(CC(=O)NC1CCCCC1)=N\NC(=O)c1ccccn1	n	n	n	n	20	n	n
COc1ccc(/C=N/NC(=O)c2sccc2C)c2ccccc12	n	n	6.2	n	15	n	n
O=C(Nc1ccc2c(c1)CCC2)c1cnc(Cl)c(Cl)c1	n	n	n	1.1	15	19	n
N/C(=N\OC(=O)c1cccc([N+](=O)[O-])c1)c1ccccn1	n	5.8	n	0.9	15	13	n
CN(C)c1ccc(/C=C2\CCCCC2=O)cc1	n	n	n	n	18	14	n
O=C1C(Nc2ccccc2)=C2CCCC=C2N1c1ccccc1	4.2	n	n	n	14	n	n
CC(/C=C/c1ccccc1F)=N\NC(=O)c1ccccc1	n	n	n	n	14	n	n
CCOc1ccc(-c2cc(C(C)=O)c3n(c2=O)CCC3)cc1	n	n	x	n	n	x	x
O=C(O)COc1ccccc1/C=N/NC(=O)CSc1nnc(SCc2ccc(Cl)cc2)s1	n	n	n	n	n	x	x
CCCOc1cccc(C(=O)Nc2cccc3ncccc23)c1	n	n	n	n	n	x	x
O=C(NC(=S)Nc1ccc(N2CCOCC2)cc1)c1ccco1	n	n	n	n	16.2	n	n
Cc1occc1C(=O)N/N=C/c1ccc2c(c1)OCO2	n	5.7	n	n	16	21	n

Compound activity (PubChem)
